PubChem BioAssay AID463173 (ICCB-Longwood Screening Facility, Harvard Medical School, 2010)
In all, about 52,000 compounds went through this assay and about 4,300 (8.3%) were called active. The list comes from a sample in which actives are over-represented; it also holds similar structures and randomly drawn compounds. Values without a mark were called inactive. Rule as the data show it: active = survival mostly below about 52% (no sharp cut-off); inactive = mostly above about 56%.

System: DeltatarO mutant
Experiment: S. aureus survival, RN4220 and DeltatarO strains – OD600, teichoic acid synthesis inhibitors, primary screen (AID 463173)
Settings: S. aureus RN4220 wild type/DeltatarO growth, OD600, 18 h, stronger effect = lower value, screened at 18.75 µg/mL (by protocol)

| Structure (SMILES) | survival |
| --- | --- |
| COc1cc(OC)cc(C(=O)Nc2ccc3oc(-c4cccc5c(Br)cccc45)nc3c2)c1 | 60% |
| Cc1ccc2nc(Cl)c3cc(C(=O)N(C)C4CCCCC4)sc3c2c1 | 46% |
| COC(=O)c1ccc2c(=O)n(CCCCCC(=O)NCCc3ccc(Cl)cc3)c(=O)[nH]c2c1 | 52% (active) |
| CCc1ccccc1NC(c1nnc(-c2cccc(F)c2)o1)c1ccc(F)cc1Cl (stereo unspecified) | 96% |
| Cc1ccc(NC(=O)CN2C(=O)C(C)(C)c3cc(S(=O)(=O)N4CCCCC4)ccc32)c(Br)c1 | 67% |
| Cc1cccc(C(=O)NCC(c2ccc3c(c2)OCO3)N2CCOCC2)c1 (stereo unspecified) | 73% |
| COc1cc(C(=O)NCC(c2cccnc2)N2CCc3ccccc3C2)cc(OC)c1OC (stereo unspecified) | 76% |
| CCC(=O)N1c2ccccc2CC1C(=O)NCCN1CCN(c2cccc(Cl)c2)CC1 (stereo unspecified) | 87% |
| O=C(Nc1nc2n(n1)C(c1ccc(Cl)cc1)C=C(c1ccccc1)N2)c1ccco1 (stereo unspecified) | 35% (active) |
| CCCOc1ccc(/C=C/C(=O)Nc2sc3c(c2C(=O)OCC)CCC(C)C3)cc1OC (stereo unspecified) | 51% |
| CCCn1c2ccccc2c2cnn(CC(=O)NCCc3ccc(OCC)cc3)c(=O)c21 | -5% (active) |
| CCCn1c2ccccc2c2cnn(CC(=O)N(CCCOC(C)C)Cc3ccco3)c(=O)c21 | 87% |
| COc1cccc(N2CCN(C(=O)CCc3c(C)nc4c(c3C)c(=O)n(C)c(=O)n4C)CC2)c1 | 98% |
| O=S(=O)(N1CCCCC1)N1CCN(c2ccc(F)cc2)CC1 | 65% (active) |
| Fc1ccc(NCc2nnc3n2CCCCC3)cc1Cl | 102% |
| Cc1ccc(OCCSc2nc3ccccc3n2CC(=O)N2CCOCC2)cc1C | 53% |
| Cc1ccc2[nH]c(C)c(CCNC(=O)c3cc4cc(Br)ccc4oc3=O)c2c1 | 37% (active) |
| CCC1CN(C(=O)N2CCC(C(=O)N3CCN(c4ccccc4F)CC3)CC2)c2ccccc2O1 (stereo unspecified) | 97% |
| CCOc1ccc(C2C(C(=O)Nc3ccc(C)cc3C)=C(C)Nc3c(C(=O)Nc4ccc(C)cc4)cnn32)cc1OC (stereo unspecified) | 94% |
| Fc1ccccc1Cn1c(-c2ccccc2)nc2ccccc21 | 1% (active) |
| CCC(C(=O)NC1CCCCC1)n1c(SCc2ccc(F)cc2)nc2ccncc21 (stereo unspecified) | 73% |
| Cc1ccccc1OCC(=O)Nc1nnc(SCc2cc(=O)n3cc(Cl)ccc3n2)s1 | 84% |
| CCOCCc1nn2c(=O)cc(COC(=O)CNC(=O)c3cccc(C)c3)nc2s1 | 70% |

| Structure (SMILES) | survival |
| --- | --- |
| CCOc1ccc(-c2nn(CC(=O)NC3CCCC3)c3c2cnc2ccc(F)cc23)cc1 | 144% |
| Cc1ccc(OCc2cc(=O)n3cc(C)sc3n2)c(C)c1 | 59% |
| CCc1ccc(NC(=O)CSc2ncc(S(=O)(=O)c3cc(C)ccc3C)c(=O)[nH]2)cc1 | 59% |
| CN(C)c1ccc(NC(=O)CN2CCN(CC(=O)Nc3ccc(Br)cc3)CC2)cc1 | 80% |
| Cc1cc(C)c2c(=O)cc(C(=O)Nc3ccc(S(=O)(=O)Nc4nc(C)cc(C)n4)cc3)oc2c1 | 103% |
| CCOc1ccc(OCC)c(NC(=O)CN(c2ccc(C)cc2)S(=O)(=O)c2c(C)n[nH]c2C)c1 | 32% (active) |
| O=S(=O)(c1ccc(F)cc1)N(Cc1nc(-c2ccccc2)no1)C1CCCCC1 | 45% (active) |
| COc1c(C)cc(S(=O)(=O)Nc2cccc(-c3ccc(N4CCOCC4)nn3)c2)c(C)c1C | 91% |
| CCCC(O)=NS(=O)(=O)c1ccc(N=NN(C)C)cc1 | 94% |
| CCC(=O)Nc1ccc2nc(C3CC3)n(Cc3ccc(Cl)cc3)c(=O)c2c1 | 111% |
| CCCc1nc2ccccc2n1CC(O)COc1ccc(C(=O)OC)cc1 (stereo unspecified) | 64% |
| CCOC(=O)c1cnc2ccc(C)cc2c1NCCc1ccc(OC)c(OC)c1 | 136% |
| Cc1cc(C)c(NC(=O)Cn2nnc(C(=O)NCc3cccs3)c2N)c(C)c1 | 91% |
| COc1ccc(Cl)cc1NC(=O)CN1Cc2ccccc2C1=O | 100% |
| CCOc1ccc(NC(=O)C(CC)n2nc(-c3ccc(C)c(C)c3)ccc2=O)cc1 (stereo unspecified) | 68% |
| COc1cccc(NC(=O)C(=O)NCCc2csc(-c3ccc(C(F)(F)F)cc3)n2)c1 | 94% |
| O=C(Cn1cnc(S(=O)(=O)N2CCCC2)c1)Nc1cccc(F)c1 | 91% |
| Cc1ccc(NC2=C(c3ccc(C(F)(F)F)cc3)C(=O)c3ccccc32)cc1F | 28% (active) |
| Cc1ccc2nc(NC(=O)CSc3nccn3Cc3ccccc3)sc2c1 | 37% (active) |
| COc1ccc(NS(=O)(=O)c2ccc3[nH]c(=O)ccc3c2)cc1OC | 98% |
| Cc1ccc(OCc2n[nH]c(=S)n2C2CCCCC2)cc1 | 99% |
| CCCCSc1ncnc2c1c(-c1ccccc1)cn2-c1cccc(F)c1 | 78% |
| Cc1ccc(NC(=O)CCS(=O)(=O)c2cccc3nsnc23)c(C)c1 | 61% |

| Structure (SMILES) | survival |
| --- | --- |
| CCCCC(=O)N(c1ccc2oc(C)c(C(C)=O)c2c1)S(=O)(=O)c1ccc(F)cc1C | 62% |
| Cc1ccc(C(CC(=O)NCC2(c3ccccc3)CCCC2)c2ccccc2)c(O)c1 (stereo unspecified) | 101% |
| COCCNc1cc(N2CCN(C3CCCCC3)CC2)c2noc3c2c1C(=O)c1ccccc1-3 | 57% |
| CCCOc1ccc(C2c3c(-c4ccccc4O)n[nH]c3C(=O)N2Cc2ccncc2)cc1OCC (stereo unspecified) | 90% |
| O=C(Nc1ccc(NC(=O)c2cc3ccccc3o2)cc1)c1ccccc1 | 86% |
| CC(C)(C)C1CCc2c(sc3nc(-c4cc5cc(Cl)ccc5oc4=O)[nH]c(=O)c23)C1 (stereo unspecified) | 83% |
| Cc1ccc(-c2nc3nc(C)cc(Nc4ccccc4O)n3n2)cc1 | 75% |
| O=C(CSc1nnc(-c2ccccc2)c(-c2ccccc2)n1)NC1CCCC1 | 77% |
| CCOc1ccccc1CNC(=O)C1CCN(S(=O)(=O)c2ccc3[nH]c(=O)ccc3c2)CC1 | 25% (active) |
| COc1cccc(NC(=O)CSCc2cc(=O)c3ccc(C)c(C)c3[nH]2)c1 | 74% |
| Cc1ccc(C2=Nc3ccccc3N(CC(=O)NCc3ccccc3Cl)C(=O)C2)cc1C | 82% |
| O=C(Cn1c(=O)n(Cc2ccc3c(c2)OCO3)c(=O)c2ccc(C(=O)NC3CCCCC3)cc21)Nc1ccccc1F | 76% |
| Cc1ccc(C(=O)Nc2onc3c2CCCC3)cc1 | 46% (active) |
| Cc1ccc(C(=O)Nc2nc3n(n2)C(c2ccccc2)C=C(c2ccccc2)N3)cc1 (stereo unspecified) | 57% |
| CC1=CC(C)(C)N(C(=O)Cc2ccccc2)c2ccccc21 | 115% |
| CCN(CC)C(=O)Cn1c(=O)n(Cc2ccc(C(=O)NCc3ccccc3Cl)cc2)c(=O)c2ccccc21 | 115% |
| CCOc1ccc(CC(=O)Nc2cccc(-c3nc4cccnc4s3)c2C)cc1 | 90% |
| CC1CCCN(C(=O)c2cc3c(Cl)nc4ccccc4c3s2)C1 (stereo unspecified) | -5% (active) |
| O=C(c1ccc(-n2cnnn2)cc1)N(C1CCCCC1)C1CCCCC1 | 93% |
| COc1ccc(Cl)cc1S(=O)(=O)N1CCN(C(=O)c2cc(-c3ccc(Br)cc3)n[nH]2)CC1 | 47% (active) |
| CCN(CC)CCNC(=O)c1nn(C)c2c1CS(=O)(=O)c1ccccc1-2 | 59% |
| CCC(=O)Nc1ccccc1-c1nc2ccccc2n(C(CC)C(=O)Nc2cccc(C(C)=O)c2)c1=O (stereo unspecified) | 91% |
| CCOC(=O)C1CC1c1ccccc1 (stereo unspecified) | 81% |

| Structure (SMILES) | survival |
| --- | --- |
| CCOC(=O)CNc1c(-c2ccc(OC)cc2)nc2ccc(Cl)cn12 | 58% |
| Cc1cccc(-c2cc3nc4c(c(N5CCCC5)n3n2)CCCC4)c1 | 123% |
| Cc1ccc(NC(=O)CCc2nc(-c3ccccc3F)no2)c(C)c1 | 93% |
| CC(=O)c1cccc(NC(=O)c2cc3sc(Cl)cc3n2C)c1 | 122% |
| CCCCCOc1ccc(C(=O)CCN2CCOCC2)cc1 | 90% |
| CC(=O)c1c(C)n(-c2cccc(Cl)c2)c2ccc(OC(=O)c3ccccc3)cc12 | 77% |
| CCOC(=O)CCn1nc(C)c2c(C)n(-c3ccccc3)nc2c1=O | 87% |
| CCOc1ccc(CNC(=O)c2cc3oc4ccccc4c3n2C)cc1 | 95% |
| Cc1ccc(NS(=O)(=O)c2ccc3c(c2)CCCN3C(=O)C2CCC2)cc1Cl | 107% |
| Cc1nc(-c2ccc(F)cc2)sc1CCNC(=O)c1ccco1 | 116% |
| COc1cccc(CNC(=O)C2CCC(CNS(=O)(=O)c3ccc(Br)s3)CC2)c1 (stereo unspecified) | 71% |
| CCCOc1ccc(C(=O)Nc2cc(-c3nc4ccccc4[nH]3)ccc2C)cc1 | 44% (active) |
| O=c1[nH]c2cc3c(cc2cc1C(c1nnnn1C1CCCC1)N1CCc2ccccc21)OCCO3 (stereo unspecified) | 64% |
| COc1ccc(Cl)cc1NC(=O)C1CCN(S(=O)(=O)c2ccc3c(c2)CC(C)N3C(C)=O)CC1 (stereo unspecified) | 92% |
| CCCCC(Sc1nc2cc3c(cc2c(=O)n1CCCC(=O)NCc1ccc2c(c1)OCO2)OCO3)C(=O)OCC (stereo unspecified) | 82% |
| CCCC(c1nnnn1Cc1ccccc1)N1CCN(c2ccccc2)CC1 (stereo unspecified) | 42% (active) |
| CCOc1ccc(-n2c(=O)c3c4c(sc3n(Cc3cc(=O)n5cc(Cl)ccc5n3)c2=O)CCC4)cc1 | 64% (active) |
| COc1ccc(N2CCN(C(=O)c3cc4c(-c5ccccc5F)nn(C)c4s3)CC2)cc1 | 65% |
| CC(C)CCn1c(=O)c2cccnc2n(CC(=O)Nc2ccccc2)c1=O | 72% |
| CC1CCN(C(=O)CSc2nc(-c3ccc(F)cc3)cc(C(F)(F)F)n2)CC1 | 37% (active) |
| CSc1nnc(NC(=O)c2cc(=O)c3cc(C)c(C)cc3o2)s1 | 52% |
| Cc1ccc(NC(=O)CN2C(=O)COc3ccc(S(=O)(=O)Nc4ccccc4)cc32)c(C)c1 | 54% |
